The record followed here is PubChem BioAssay.

As a reminder, the inhibition is the drop in the measured response relative to a control, in per cent.

Values without a mark were called inactive. Activity calls are given as the source filed them.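 How the source made its calls: active means inhibition at or above 50% relative to wild type and mutant plate controls; inactive means inhibition below 50%.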

The test in a line: inhibitors of Chlamydomonas gravitaxis, primary screen, whole organism, Chlamydomonas reinhardtii, WT vs cilia-less mutant, absorbance, 96-well (AID 463189).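 Further: 0% = wild type cc124 cells in DMSO and 100% = ciliumless bld1 mutant cells.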 Conditions: OD600 absorbance, 2 days, at 10 µM, stronger effect = higher value.
With `CC(O)C(C)OC(=O)[C@@H]1C[C@@H]2c3cccc4c3c(cn4C(C)C)C[C@H]2N(C)C1` (some centres not stated), the inhibition was 33.8%.
To `NNC(N)=O` belongs 1.88%.
Regarding `N[C@@H](CCl)C(=O)O`, the inhibition is 3.95%.
The result for `NC(Cn1oc(=O)[nH]c1=O)C(=O)O` (configuration not stated) reads -0.927%.
The result for `CCCN1CCC[C@H](c2cccc(O)c2)C1` reads 0.621%; that for `Clc1ccc(C(c2ccc(Cl)cc2)n2cc[n+](CC(OCc3ccc(Cl)cc3Cl)c3ccc(Cl)cc3Cl)c2)cc1` (configuration not stated), 133% (active).
To `COc1ccccc1N1CCNCC1` belongs 6.65%.
Take `C[C@]12CC[C@H]3[C@@H](CCC4C[C@H](O)CC[C@@]43C)[C@@H]1CC[C@@H]2O` (some centres not stated): the inhibition is 2.75%.
In the case of `CCN(CC)C(=O)N[C@H]1C=C2c3cccc4[nH]cc(c34)C[C@H]2N(C)C1`, the inhibition was 8.76%.
To `CCCN(CCC)C(=O)Cc1c(-c2ccc(Cl)cc2)nc2c(Cl)cc(Cl)cn12` belongs -9.74%; to `CS(=N)(=O)CC[C@H](N)C(=O)O` (some centres not stated), 3.52%; to `N[C@@H](Cn1cc(I)c(=O)[nH]c1=O)C(=O)O`, 9.47%.
To `COc1ccc2c(c1)C13CCCCC1C(C2)N(C)CC3` (configuration not stated) belongs 6.06%; to `CCc1c(C(=O)OC)ncc2[nH]c3cc(OC)c(OC)cc3c12`, 1.73%.
The result for `C=CCN1CC[C@]23c4c5ccc(O)c4O[C@@H]2/C(=N/N=C2\CC[C@@]4(O)C6Cc7ccc(O)c8c7[C@@]4(CCN6CC=C)[C@@H]2O8)CC[C@@]3(O)C1C5` reads 6.59%.
With `Cc1c(C(=O)c2cccc3ccccc23)c2cccc3c2n1[C@H](CN1CCOCC1)CO3`, the inhibition is 9.81%.
To `O=C1CCCN1CC#CCN1CCCC1` belongs 7.02%.
The result for `C[C@]12CCC3C(CC[C@H]4C[C@H](O)CC[C@]34C)C1CC[C@@H]2C(=O)CO` (some centres not stated) reads 4.52%; that for `O=C(O)C1C2CCC(O2)C1C(=O)O` (configuration not stated), -11.7%; that for `COc1cc(C[C@@H](C)N)c(OC)cc1I`, -7.2%.
The result for `C=C(C)[C@H]1Cc2c(ccc3c2O[C@@H]2COc4cc(OC)c(OC)cc4[C@@H]2C3=O)O1` reads 4.66%.
`O=S1(=O)N(CCN2CC=C(c3c[nH]c4cc(F)ccc34)CC2)c2cccc3c2N1CCC3`: the inhibition is -4.93%.
